Screening results from PubChem.
Hits are enriched below; roughly 11% of the tested compounds scored in any of these assays.
ALDH1A1 inh – qHTS Assay for Inhibitors of Aldehyde Dehydrogenase 1 (ALDH1A1). Potency, µM (doses to about 75.3 µM), for the others: at the highest dose activity, negative = inhibition, usual class: inhibitors. Aldehyde dehydrogenase 1A1 (Homo sapiens), P00352. hit rate 7.3% among 220,000. AID 1030, 2008. Purified ALDH1A1, NADH fluorescence, propionaldehyde substrate;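 also: potency is read from the fitted curve at half-maximal effect; plate controls were no enzyme wells and a reference inhibitor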
IMPase cell inh – qHTS Assay for Identifying the Cell-Membrane Permeable IMPase Inhibitors; Inositol monophosphatase 1 (Rattus norvegicus), P97697; 120,000 tested, under 10 active; CHO-M1 cells, IP1 accumulation, HTRF TR-FRET ratio; AID 901, 2007; inhibition (IP1 accumulation), % at 46.1 µM; active = well fitted curve in the direction sought with a large enough effect in the signal ratio, not every such curve was filed as active; inconclusive = small, poorly fitted or top-dose-only effect, or a change in a side signal; inactive = no such curve, though single readings can be large or run the other way; the % refers to the signal ratio;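 also: cells stimulated with carbachol in lithium chloride buffer; plate controls were DMSO basal wells for no effect and reference inhibitor wells for full effect; higher means more IMPase inhibition seen as more IP1 and lower FRET ratio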
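Measured: the HTRF emission ratio (665/620 nm) plus the 620 nm donor channel, each fitted to the Hill equation to give AC50. Cells were CHO-M1 given compounds up to 46 uM and a 30 min carbachol stimulation at 37C.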
PNC inhibitor – High Content Assay for Compounds that inhibit the Assembly of the Perinucleolar Compartment. PC3M PTB-GFP, PNC prevalence imaging, 16 h; stronger effect = lower value. activity change (PNC), negative = inhibition, % at 10 µM. hit rate 3.1% among 140,000;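 active = readout at or below -70, meaning at least 70% loss of cells showing the perinucleolar compartment, a nuclear body marking cancer cells; inconclusive = readout between -30 and a set limit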;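 also: plate controls were DMSO wells for no effect and camptothecin positive control wells for full effect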
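PC3M cells stably expressing PTB-GFP, 750–1000 cells/well, treated 16 h at 37 °C with compound (23 nl of library stock), in duplicate. After paraformaldehyde fixation and Hoechst stain, imaged at 20x; PNC prevalence scored by image analysis.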
12-hLO inh – qHTS Assay for Inhibitors of 12-hLO (12-human lipoxygenase) | purified 12-hLO, xylenol orange hydroperoxide absorbance | Potency, µM (series often up to 57.1 µM), for inactives: at the top dose activity change, negative = inhibition, hits mostly inhibitors | hit rate 0.12% among 150,000 | AID 1452, 2008; active = well fitted curve in the direction sought with a large enough effect; inconclusive = small, poorly fitted or top-dose-only effect, or another doubt; inactive = no such curve, though single readings can be large; an effect the other way counts as inactive or inconclusive; also: potency is read from the fitted curve at half-maximal effect; nearly all actives have a fitted effect of over 55% in size
Target sequence (P18054 whole entry, looked up): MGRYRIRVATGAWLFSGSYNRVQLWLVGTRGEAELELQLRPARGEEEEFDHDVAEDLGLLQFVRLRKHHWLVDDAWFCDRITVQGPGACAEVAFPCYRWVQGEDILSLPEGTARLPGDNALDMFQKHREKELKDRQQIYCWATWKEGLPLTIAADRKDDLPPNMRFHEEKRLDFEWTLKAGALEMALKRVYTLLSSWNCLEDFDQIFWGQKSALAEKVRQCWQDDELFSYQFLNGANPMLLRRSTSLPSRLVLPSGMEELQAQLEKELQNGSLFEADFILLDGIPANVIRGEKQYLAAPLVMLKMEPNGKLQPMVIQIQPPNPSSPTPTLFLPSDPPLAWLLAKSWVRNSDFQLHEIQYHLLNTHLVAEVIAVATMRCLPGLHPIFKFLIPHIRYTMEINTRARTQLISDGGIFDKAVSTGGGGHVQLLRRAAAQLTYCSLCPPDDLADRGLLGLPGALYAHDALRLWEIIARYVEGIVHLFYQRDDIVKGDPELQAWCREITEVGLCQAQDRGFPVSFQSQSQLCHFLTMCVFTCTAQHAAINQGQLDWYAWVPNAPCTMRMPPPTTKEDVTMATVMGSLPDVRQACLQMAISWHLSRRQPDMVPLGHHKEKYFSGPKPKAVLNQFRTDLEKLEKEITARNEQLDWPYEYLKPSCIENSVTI
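Hydroperoxide output read as Fe(III)-xylenol orange absorbance, 573-to-405 nm ratio, after 30 min reaction with 40 uM arachidonic acid. Enzyme: 150 nM purified human 12hLO, 15 min compound preincubation; 25 mM Hepes pH 7.0, room temperature.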
HPGD inh – qHTS Assay for Inhibitors of HPGD (15-Hydroxyprostaglandin Dehydrogenase); purified HPGD, NADH fluorescence kinetic, PGE2 substrate; Potency, µM, inactives show at the highest dose activity change, negative = inhibition, actives largely listed as inhibitors; hit rate 4.3% among 150,000; AID 894, 2007; also: potency is read from the fitted curve at half-maximal effect
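NADH formation kinetics: reaction with 30 uM PGE2 and 1 mM NAD+ (final), 20 nM enzyme, Tris-HCl pH 8 with Tween 20, after 15 min compound preincubation at room temperature. Fluorescence change, last versus first of five reads.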
IMPase Li inh – qHTS Assay for Identifying the Cell-Membrane Permeable IMPase Inhibitors: Potentiation with Lithium | CHO-M1 cells, IP1 TR-FRET (IP-One), carbachol + lithium | Potency, µM (top dose mostly 59.4 µM), without a hit: at the highest dose activity, negative = IMPase inhibition, most hits filed as inhibitors | hit rate 0.35% among 210,000; active = well fitted curve in the direction sought with a large enough effect; inconclusive = small, poorly fitted or top-dose-only effect, or another doubt; inactive = no such curve, though single readings can be large; an effect the other way counts as inactive or inconclusive;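 also: IP1 builds up when IMPase is blocked and the TR-FRET signal falls; potency is read from the fitted curve at half-maximal effect; plate controls were basal vehicle for no effect and high inhibitor control for full effect; nearly all actives have a fitted effect of over 50% in size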
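CHO cells stably expressing M1 receptor (2000/well) were cultured 16–30 h, then exposed to compounds with a small lithium addition for 30 min at 37C. IP1 was measured by TR-FRET competition; AC50 from Hill fits.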
Active calls of the source: *; ? = inconclusive; . = not tested or not shown; [ ] = remark or other dose. Unless noted, calls follow the shape of the dose curve; as a rule, active = well fitted inhibition curve with a large enough effect (not every such curve was filed as active); inconclusive = small, poorly fitted or top-dose-only effect, or another doubt; inactive = no such curve, though single readings can be large or run the other way. Unless noted, % is scaled to controls: 0 for no effect and ±100 for the full control effect.

SMILES | ALDH1A1 inh | IMPase cell inh | PNC inhibitor | 12-hLO inh | HPGD inh | IMPase Li inh
Cc1noc(C)c1-c1cncnc1NCc1ccccc1 | ? | . | . | . | . | 8%
Cc1cc(NC(=O)CSc2nc3c(sc4ccccc43)c(=O)n2CCCN2CCOCC2)n[nH]1 | 5% | -3 | -83* | 1% | -9% | ?
CC1CCCC/C1=N\NS(=O)(=O)c1ccc(Br)cc1 (centres undefined) | 4.5µM* | 3 | 25 | -13% | 1% | 16%[38.3 µM]
O=C(O)CC/C(=N/NC(=O)c1cn(-c2ccccc2)nc1-c1ccccc1)C(=O)O | 4.5µM* | . | 13 | 7% | -18% | 1%
COc1ccc(CN=CC2=C(O)CC(C)(C)CC2=O)cc1 | -5% | 2 | 28 | 4% | -11% | 8%[38.3 µM]
O=[N+]([O-])c1ccc(N2CCCCC2)cc1N1CCOCC1 | 1% | 1 | 2 | 3% | -15% | -5%[38.3 µM]
COC(=O)c1ccc(N2C(=O)CC(N(C)Cc3ccccc3)C2=O)cc1 (centres undefined) | 8.9µM* | -8 | 7 | -5% | -13% | 9%[38.3 µM]
O=C(/C=C/c1ccc(S(=O)(=O)N2CCOCC2)cc1)NCc1ccccc1Cl | 8.9µM* | . | 42 | 0% | -11% | 10%
O=C(N/N=C/c1ccc(N2CCOCC2)cc1)c1ccc(NS(=O)(=O)c2cccs2)cc1 | ? | . | . | . | . | -24%
COc1cc(NC(=O)c2ccccc2)c(OC)cc1NC(=O)CN1CCN(c2ccccn2)CC1 | 16µM* | 8 | -12 | 6% | -20% | -2%[38.3 µM]
Cc1nn(Cc2ccccc2)c(C)c1N | -2% | . | -90* | 5% | -7% | -8%
Cc1ccc(C(=O)N2CCCC2)cc1Br | 12% | 1 | -4 | 4% | 20µM* | 1%[38.3 µM]
O=C(Nc1cc(NC(=O)c2ccccc2Cl)ccc1Cl)c1ccccc1 | . | -6 | . | . | . | .
Cc1nnc(NC(=O)CSc2cn(Cc3ccccc3)c3ccccc23)s1 | ? | 3 | -26 | 2% | -1% | -13%[38.3 µM]
COc1ccc(-c2cc3nc(-c4ccc(Br)cc4)cc(C(F)(F)F)n3n2)cc1 | . | -1 | . | . | . | .
Cc1ccc(OCCCCn2ccnc2)c([N+](=O)[O-])c1 | 1.6µM* | . | . | . | . | 21%
CCOc1ccc(C(=O)c2cc3ccc(O)cc3oc2=O)cc1 | 21% | . | . | . | . | 0%
N#C/C(=C1/CCCCCN1)c1nc2ccccc2[nH]1 | 8.9µM* | 11 | -18 | -3% | -26% | 7%[38.3 µM]
O=C(/C=C/c1ccccc1Cl)NCc1ccco1 | ? | 5 | ? | -4% | 14µM* | 0%[38.3 µM]
N#CCCn1c(=O)c(CCc2ccccc2)nc2cnc(N3CCOCC3)nc21 | ? | . | . | -7% | ? | -26%
CCCCn1c(O)c(N=Nc2ccccn2)c2ccccc21 | ? | . | -2 | 0% | -8% | 6%
COC1=C(OC)C(=O)c2ccccc2C1=O | 14µM* | 13 | . | -3% | ? | 12%
COc1cccc(NC(=O)C2CCN(S(=O)(=O)c3c(C)noc3C)CC2)c1 | . | 4 | . | . | . | .
CCOc1cc(Cl)c(NC(=O)CC)cc1OCC | 9% | . | -114* | -4% | -1% | 0%
COC(=O)c1ccc(CCc2cc(O)ccc2O)cc1 | 0.63µM* | . | . | 3.5µM* | 0.4µM* | -3%
SMILES | ALDH1A1 inh | IMPase cell inh | PNC inhibitor | 12-hLO inh | HPGD inh | IMPase Li inh
Brc1ccc2c(c1)c1cc(Br)ccc1n2CC1CO1 (centres undefined) | -6% | . | . | . | -5% | -1%
CC(=O)CSc1nsc(SCC(C)=O)c1C#N | 28µM* | 4 | 153 | -9% | ? | 1%
CCc1ccc2[nH]c(=O)c(CN(Cc3ccccc3)Cc3nnnn3Cc3ccco3)cc2c1 | 13µM* | 18 | ? | ? | -25% | 34%[38.3 µM]
NC(=O)N/N=C/c1coc2ccc3ccccc3c2c1=O | -10% | . | . | . | . | .
Cc1cc(C(=O)NCc2ccco2)cs1 | ? | -13 | ? | 5% | 16µM* | 13%[38.3 µM]
Cc1ccc(C2CC(c3ccccc3)n3ncnc3N2)cc1 (centres undefined) | -3% | 0 | -23 | 0% | -9% | 24%[38.3 µM]
COc1ccc(CCNC(=S)NC(=O)c2ccccc2)cc1OC | ? | 0 | -101* | 14µM* | 25µM* | 15%[38.3 µM]
Cn1c(=S)ccc2ccccc21 | 25µM* | . | . | . | . | -12%
Cc1cccc(Nc2nc(-c3cccs3)cs2)n1 | ? | 10 | -105* | 18µM* | -20% | 28%
COc1cccc(CNC(=O)C(c2ccc(Cl)cc2)C(C)C)c1 (centres undefined) | ? | . | ? | -4% | -13% | 15%
Cn1c(SCC(=O)NC(C)(C)C)nnc1-c1cccc(NC(=O)c2ccccc2F)c1 | 2% | -5 | -13 | -4% | -1% | 20%[38.3 µM]
Cc1ccccc1-n1nc(C(=O)c2cccs2)cc(-c2nc3ccccc3[nH]2)c1=N | 3% | 0 | -100* | 0% | -10% | 9%
CC1NC(C(=O)O)Cc2c1[nH]c1ccccc21 (centres undefined) | 2% | . | . | . | . | 1%
CC1(C)CC(=O)C(/C=N/c2ccccn2)=C(O)C1 | 14µM* | -2 | -17 | -4% | -18% | .
Cc1ccc(NC(=O)C(C)Sc2nnc(-c3cccnc3)n2-c2ccccc2)cc1 (centres undefined) | -10% | 4 | ? | -1% | 14µM* | 31%[38.3 µM]
O=C(NCC1CCCO1)C1c2ccccc2Oc2ccccc21 (centres undefined) | 9% | . | . | . | . | 7%
COc1ccc(-c2c(C#N)sc(C(N)=O)c2-c2ccc(OC)cc2)cc1 | 2µM* | . | . | . | . | .
COc1ccccc1-c1cc(C(F)(F)F)nc(S(C)(=O)=O)n1 | -4% | 3 | ? | 2% | 25µM* | 3%[38.3 µM]
O=C(CNC(=O)c1ccccc1C(=O)O)c1ccccc1 | 25µM* | -8 | 22 | -6% | -6% | -5%[38.3 µM]
